Results from PubChem BioAssay (NCI).
This is part of a sample that, as a whole, favours compounds with a hit. Of some 83,000 tested, about 20% had one in any assay.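 Negative percent growth values reflect cell death: -40 means 40% of the cells present at the start died, and -100 means all died.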 Calls of active or inactive are those of the source. How the source made its calls: active means growth percent below 10; inactive means the rest.

Tests used:
Assay in all cases: NCI-60 one-dose screen, 48 h (100 = growth as untreated, 0 = no growth, -100 = all killed)
[1] = tested on: SN12C renal; details: 10 µM unless noted
[2] = tested on: UO-31 renal; details: 10 µM unless noted
[3] = tested on: TK-10 renal; details: 10 µM unless noted
[4] = tested on: ACHN renal; details: 10 µM unless noted
[5] = tested on: CAKI-1 renal; details: 10 µM unless noted
[6] = tested on: A498 renal; details: 10 µM unless noted
[7] = tested on: MOLT-4 leukemia; details: 10 µM unless noted
[8] = tested on: SR leukemia; details: 10 µM unless noted
[9] = tested on: RPMI-8226 leukemia; details: 10 µM unless noted
[10] = tested on: OVCAR-8 ovarian; details: 10 µM unless noted
[11] = tested on: OVCAR-5 ovarian; details: 10 µM unless noted
[12] = tested on: OVCAR-4 ovarian; details: 10 µM unless noted
[13] = tested on: SK-OV-3 ovarian; details: 10 µM unless noted
[14] = tested on: IGROV1 ovarian; details: 10 µM unless noted
[15] = tested on: OVCAR-3 ovarian; details: 10 µM unless noted
[16] = tested on: HS 578T breast; details: 10 µM unless noted
[17] = tested on: NCI/ADR-RES ovarian; details: 10 µM unless noted
[18] = tested on: EKVX NSCLC; details: 10 µM
[19] = tested on: CCRF-CEM leukemia; details: 10 µM

Measured: growth

Clc1ccc(I)c2ccccc12
inactive: [1] 111% | [2] 82.6% | [3] 92.6% | [4] 103% | [5] 95.6% | [6] 117% | [7] 98.9% | [8] 102% | [9] 104% | [10] 102% | [11] 107% | [12] 107% | [13] 103% | [14] 107% | [15] 108% | [16] 98.9% | [17] 109%

C=CCNCCC#N
inactive: [1] 109% | [2] 102% | [3] 110% | [4] 105% | [5] 113% | [6] 120% | [7] 107% | [8] 89.7% | [9] 101% | [10] 96.8% | [11] 108% | [12] 106% | [13] 103% | [14] 108% | [15] 114% | [17] 117%

O=[N+]([O-])c1ccc(-c2ncc(-c3ccc(O)cc3O)[nH]2)cc1
inactive: [18] 92.4% | [1] 101% | [2] 102% | [3] 124% | [4] 106% | [6] 101% | [7] 99.1% | [9] 74.1% | [10] 101% | [11] 125% | [12] 104% | [13] 116% | [15] 105% | [16] 70.9% | [17] 115%
active: [19] -19.1% | [8] -28.9%

COc1ccc(C(=O)N2N=C(c3ccc(Br)cc3)CC2c2cn(-c3ccccc3)nc2-c2ccccc2)cc1 (stereo not given)
inactive: [18] 78.5% | [1] 58.9% | [2] 84.5% | [5] 75% | [6] 89.1% | [19] 67.9% | [7] 46.1% | [9] 67.9% | [10] 31.5% | [11] 101% | [12] 67.5% | [13] 76.6% | [14] 85.2% | [15] 53.4% | [16] 85.2% | [17] 41.5%

N#Cc1c2ncccc2c2nnc3cc(Cl)c(Cl)cc3n12
inactive: [18] 84.1% | [1] 110% | [2] 76.3% | [4] 84.5% | [5] 70.3% | [6] 115% | [7] 98.9% | [8] 70.2% | [10] 87.6% | [11] 90.1% | [12] 108% | [13] 104% | [14] 72.9% | [15] 70.2% | [17] 99.8%

Nc1nc(-c2cccc(Br)c2)cc(-c2cc3ccccc3oc2=O)n1
inactive: [18] 93.9% | [1] 99.9% | [2] 64.2% | [3] 74.8% | [4] 98.2% | [5] 92% | [6] 123% | [19] 77.1% | [7] 82.4% | [8] 89.6% | [9] 98.7% | [10] 97.2% | [11] 106% | [13] 97.8% | [14] 67.2% | [15] 99.6% | [16] 87.3% | [17] 105%

CC(C)(C)c1ccc(OCCOC(=O)CBr)cc1
inactive: [18] 126% | [1] 116% | [2] 92.9% | [4] 85.9% | [5] 107% | [6] 107% | [19] 56.2% | [7] 63% | [9] 88.2% | [10] 83.8% | [11] 104% | [12] 98.8% | [13] 104% | [15] 101% | [16] 108% | [17] 108%
active: [14] 2.57%

O=C(Nc1ccc(-n2cc(-c3ccncc3)c(-c3ccc(Cl)c(O)c3)n2)cc1)Nc1cc(C(F)(F)F)cc(C(F)(F)F)c1
inactive: [18] 15.9% | [1] 30.1% | [2] 35.3% | [4] 12% | [6] 17.7% | [10] 18.2% | [11] 38.2% | [12] 26.5% | [13] 15% | [14] 23.4% | [15] 17.3% | [17] 11.3%
active: [5] 8.54% | [19] 2.13% | [8] -0.887% | [9] -25.7% | [16] -31.2%

COC(=O)C(Cc1cnc[nH]1)N1CC(=O)N2[C@@H](c3ccccc3)SC[C@H]2C1=O (stereo not given in full)
inactive: [18] 101% | [1] 107% | [2] 88.4% | [4] 106% | [5] 94.1% | [6] 95.9% | [19] 99.6% | [7] 99.7% | [8] 106% | [9] 105% | [10] 98.4% | [11] 103% | [12] 111% | [13] 115% | [15] 111% | [16] 106% | [17] 107%

COc1cc(-c2nn(-c3ccc(NC(=O)Nc4ccc(Cl)c(C(F)(F)F)c4)cc3)cc2-c2ccncc2)ccc1Cl
active: [18] 3.21% | [3] -3.21% | [4] 5.32% | [5] -5.53% | [6] 6.77% | [7] 1.77% | [8] -1.8% | [10] 8.56% | [17] -1.19%
inactive: [1] 26.2% | [2] 24.5% | [11] 25% | [12] 23.1% | [13] 10.7% | [14] 25.9% | [15] 10.9%

CCCCCCCCCC(C)NC(=O)CCl (stereo not given)
inactive: [1] 75.1% | [2] 83.7% | [4] 93% | [5] 93.4% | [6] 91.3% | [7] 72.1% | [9] 97.6% | [10] 88.3% | [11] 107% | [12] 89.4% | [13] 103% | [14] 25.6% | [15] 89.3% | [16] 102% | [17] 101%

O=C(N/N=C\c1ccc(-c2ccc(Br)cc2)o1)c1cc2oc(-c3cccc(C(F)(F)F)c3)cc2[nH]1
active: [19] 0.0711% | [8] -3.49%
inactive: [18] 142% | [1] 107% | [2] 122% | [3] 127% | [4] 95% | [6] 87.6% | [7] 66.6% | [9] 98.4% | [10] 103% | [11] 88.4% | [12] 106% | [13] 115% | [14] 130% | [15] 101% | [16] 81.1% | [17] 96%

Cc1cc2cn3c4ccc(O)cc4[nH]c(=O)c3c2cc1C
active: [2] 3.07% | [3] 0.912% | [5] -5.2% | [19] -7.53% | [7] -18.2% | [8] -16.1% | [9] -37% | [10] -13.2% | [14] -1.79% | [15] -34.9% | [16] -31.8% | [17] 3.46%
inactive: [18] 41.3% | [1] 38.5% | [6] 18.6% | [11] 32.6%
